The panel holds about 83,000 compounds, 20% with a hit somewhere; the sample as a whole holds those more often.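 For each line, cells grew in 96-well plates with the test compound present at a single concentration for 48 hours.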 Activity calls are given as the source filed them. The calls were made as follows: active = growth percent below 10; inactive = the rest.
Legend:
Test in all cases: NCI-60 one-dose screen, 48 h (100 = growth as untreated, 0 = no growth, -100 = all killed)
Conditions in all cases: 10 µM unless noted
EKVX NSCLC = test system: EKVX NSCLC
SN12C renal = test system: SN12C renal
UO-31 renal = test system: UO-31 renal
TK-10 renal = test system: TK-10 renal
ACHN renal = test system: ACHN renal
CAKI-1 renal = test system: CAKI-1 renal
CCRF-CEM leukemia = test system: CCRF-CEM leukemia
MOLT-4 leukemia = test system: MOLT-4 leukemia
SR leukemia = test system: SR leukemia
RPMI-8226 leukemia = test system: RPMI-8226 leukemia
OVCAR-8 ovarian = test system: OVCAR-8 ovarian
OVCAR-5 ovarian = test system: OVCAR-5 ovarian
OVCAR-4 ovarian = test system: OVCAR-4 ovarian
SK-OV-3 ovarian = test system: SK-OV-3 ovarian
IGROV1 ovarian = test system: IGROV1 ovarian
OVCAR-3 ovarian = test system: OVCAR-3 ovarian
HS 578T breast = test system: HS 578T breast
NCI/ADR-RES ovarian = test system: NCI/ADR-RES ovarian
T-47D breast = test system: T-47D breast
A498 renal = test system: A498 renal

Measured: growth

O=C(N/N=C/c1ccc([N+](=O)[O-])s1)c1[nH]c2ccc(Br)cc2c1-c1ccccc1
active: EKVX NSCLC 9.91% | MOLT-4 leukemia 9.21% | SR leukemia 7.33% | RPMI-8226 leukemia 0.935% | OVCAR-8 ovarian -8.62%
inactive: SN12C renal 17.5% | UO-31 renal 46.6% | TK-10 renal 83.3% | ACHN renal 12.7% | CAKI-1 renal 23.6% | CCRF-CEM leukemia 16.1% | OVCAR-5 ovarian 27.9% | OVCAR-4 ovarian 55.9% | SK-OV-3 ovarian 45.8% | IGROV1 ovarian 24.4% | OVCAR-3 ovarian 24.1% | HS 578T breast 11.6% | NCI/ADR-RES ovarian 17.3% | T-47D breast 59.7%

C/C(=C(/c1ccc(Cl)cc1)c1ccc(OCCN)cc1)c1ccc(C)cc1
inactive: EKVX NSCLC 98.8% | SN12C renal 95.7% | UO-31 renal 83.2% | TK-10 renal 116% | ACHN renal 96.6% | CAKI-1 renal 86.6% | A498 renal 97.4% | CCRF-CEM leukemia 98.9% | MOLT-4 leukemia 96.4% | SR leukemia 88.6% | RPMI-8226 leukemia 96.5% | OVCAR-8 ovarian 100% | OVCAR-4 ovarian 97% | OVCAR-3 ovarian 105% | HS 578T breast 96.7% | NCI/ADR-RES ovarian 111% | T-47D breast 96.8%

CC(C)(C)OC(=O)N1C(=O)c2c(c3c4ccccc4[nH]c3c3ccc4ccccc4c23)C1=O
active: A498 renal -2.67%
inactive: EKVX NSCLC 67.7% | SN12C renal 52.6% | UO-31 renal 40.4% | TK-10 renal 36.8% | ACHN renal 34.5% | CAKI-1 renal 26% | CCRF-CEM leukemia 44.4% | MOLT-4 leukemia 38.2% | SR leukemia 23% | RPMI-8226 leukemia 45.4% | OVCAR-8 ovarian 60.7% | OVCAR-5 ovarian 63.8% | OVCAR-4 ovarian 77.4% | SK-OV-3 ovarian 45.7% | HS 578T breast 49.7% | NCI/ADR-RES ovarian 75.5% | T-47D breast 32.6%

O=C(CSc1nc2sc3c(c2c(=O)n1-c1ccc(Cl)cc1)CCCC3)N/N=C/c1ccc(F)cc1
inactive: EKVX NSCLC 90.3% | SN12C renal 97.1% | UO-31 renal 83.2% | TK-10 renal 125% | ACHN renal 108% | CAKI-1 renal 98% | A498 renal 96.8% | CCRF-CEM leukemia 65.9% | MOLT-4 leukemia 69.3% | SR leukemia 39.6% | RPMI-8226 leukemia 97.2% | OVCAR-8 ovarian 96.7% | OVCAR-4 ovarian 89.8% | SK-OV-3 ovarian 116% | IGROV1 ovarian 104% | OVCAR-3 ovarian 133% | HS 578T breast 115% | T-47D breast 109%

CCCC(=O)NC(c1cccc(N(C)C)c1)c1cc(C)c2cccnc2c1O (stereo unspecified)
inactive: EKVX NSCLC 73.8% | SN12C renal 78.2% | UO-31 renal 31.9% | TK-10 renal 84.9% | ACHN renal 38.2% | CAKI-1 renal 48.3% | CCRF-CEM leukemia 24.1% | MOLT-4 leukemia 22.9% | SR leukemia 21.7% | RPMI-8226 leukemia 63.8% | OVCAR-8 ovarian 44% | OVCAR-5 ovarian 87.4% | OVCAR-4 ovarian 53.1% | SK-OV-3 ovarian 56.5% | IGROV1 ovarian 40% | HS 578T breast 71.4% | NCI/ADR-RES ovarian 22.6% | T-47D breast 56.6%
active: OVCAR-3 ovarian 8.33%

Cc1ccc2c(n1)C(=O)C(Cl)=C(Nc1cccc(C(C)C)c1)C2=O
inactive: EKVX NSCLC 65% | SN12C renal 31.9% | UO-31 renal 50.3% | TK-10 renal 119% | ACHN renal 50.1% | CAKI-1 renal 75.3% | A498 renal 71.4% | CCRF-CEM leukemia 14.8% | MOLT-4 leukemia 35.4% | SR leukemia 24% | OVCAR-8 ovarian 57.2% | OVCAR-5 ovarian 109% | OVCAR-4 ovarian 22.6% | IGROV1 ovarian 22.1% | HS 578T breast 43.1%
active: RPMI-8226 leukemia 2.88% | OVCAR-3 ovarian 3.53% | T-47D breast 3.43%

O=C(Oc1ccc2ccc(=O)oc2c1)c1ccc(Cl)cc1
inactive: EKVX NSCLC 99.2% | SN12C renal 98.7% | UO-31 renal 86.7% | TK-10 renal 125% | ACHN renal 106% | CAKI-1 renal 98.5% | CCRF-CEM leukemia 103% | MOLT-4 leukemia 106% | SR leukemia 96.6% | RPMI-8226 leukemia 109% | OVCAR-8 ovarian 105% | OVCAR-5 ovarian 110% | OVCAR-4 ovarian 119% | SK-OV-3 ovarian 109% | IGROV1 ovarian 104% | OVCAR-3 ovarian 118% | HS 578T breast 103% | NCI/ADR-RES ovarian 101% | T-47D breast 105%

CCOC(=O)c1sc(NCC(=O)Nc2cccc([N+](=O)[O-])c2)c(C(=O)OCC)c1C
inactive: SR leukemia 19.3%
active: EKVX NSCLC -22.3% | SN12C renal -11.5% | UO-31 renal -64.6% | TK-10 renal -12.2% | ACHN renal -62.4% | CAKI-1 renal -17.5% | A498 renal -38% | CCRF-CEM leukemia 7.16% | MOLT-4 leukemia 6.63% | RPMI-8226 leukemia -31.6% | OVCAR-8 ovarian 1.78% | OVCAR-5 ovarian -13.7% | OVCAR-4 ovarian -26% | IGROV1 ovarian -41% | OVCAR-3 ovarian -4.13% | HS 578T breast -10.4% | T-47D breast -10.9%

CN(C)c1ccc(-c2c(NC(C)(C)C)nc3c(OCCc4ccccc4)cccn23)cc1
inactive: SN12C renal 12.5% | TK-10 renal 52.1% | ACHN renal 17.7% | CAKI-1 renal 11.7% | A498 renal 24.5% | OVCAR-8 ovarian 18.7% | OVCAR-5 ovarian 21.5% | OVCAR-4 ovarian 31.3% | IGROV1 ovarian 23.3% | OVCAR-3 ovarian 20.2% | HS 578T breast 23.8% | T-47D breast 10.1%
active: EKVX NSCLC 8.16% | UO-31 renal 4.11% | CCRF-CEM leukemia 5.5% | MOLT-4 leukemia 1.16% | SR leukemia -0.837% | RPMI-8226 leukemia -27.5% | NCI/ADR-RES ovarian 4.77%

CSc1ccc2c(c1)N(C(=O)/C(C#N)=C/c1c[nH]c3ccccc13)c1ccccc1S2
inactive: EKVX NSCLC 34.8% | SN12C renal 33.9% | UO-31 renal 50.4% | TK-10 renal 71.3% | ACHN renal 39.9% | CAKI-1 renal 38.5% | A498 renal 10.8% | CCRF-CEM leukemia 19% | MOLT-4 leukemia 30.5% | SR leukemia 34.4% | RPMI-8226 leukemia 21.3% | OVCAR-8 ovarian 52.4% | OVCAR-5 ovarian 63.1% | OVCAR-4 ovarian 59.5% | IGROV1 ovarian 40.2% | HS 578T breast 37.8% | T-47D breast 29.9%

COc1ccc(Cc2nn(CC(=O)N/N=C/c3ccc(Cl)cc3)c(=O)c3c(C)noc23)cc1
inactive: EKVX NSCLC 88.8% | SN12C renal 66% | UO-31 renal 84.9% | TK-10 renal 95.5% | ACHN renal 72.7% | CAKI-1 renal 80.8% | A498 renal 90.5% | CCRF-CEM leukemia 74.8% | MOLT-4 leukemia 89.7% | SR leukemia 53.9% | RPMI-8226 leukemia 87.4% | OVCAR-8 ovarian 61.9% | OVCAR-5 ovarian 97.3% | OVCAR-4 ovarian 59.2% | IGROV1 ovarian 82.1% | OVCAR-3 ovarian 107% | HS 578T breast 22.1% | T-47D breast 58.9%

O=C(NNc1nc2cc(F)ccc2n2c(CN3CC4(COC4)C3)ccc12)c1cnccn1
active: A498 renal -6.2% | CCRF-CEM leukemia 4.02% | MOLT-4 leukemia 6.4% | SR leukemia 0.659% | OVCAR-8 ovarian 8.35%
inactive: EKVX NSCLC 17.6% | SN12C renal 22.4% | UO-31 renal 13.7% | TK-10 renal 38.9% | ACHN renal 13.7% | CAKI-1 renal 19.3% | RPMI-8226 leukemia 22% | OVCAR-4 ovarian 33.3% | SK-OV-3 ovarian 15.2% | IGROV1 ovarian 18.6% | OVCAR-3 ovarian 16.1% | HS 578T breast 65.3% | NCI/ADR-RES ovarian 22% | T-47D breast 26.2%

Cn1cc(-c2cc(N)n3nc(-c4cn(C)c5ccc(Cl)cc45)cc3n2)c2cc(Cl)ccc21
active: SR leukemia 5.66%
inactive: EKVX NSCLC 94.9% | SN12C renal 85% | UO-31 renal 100% | TK-10 renal 116% | ACHN renal 102% | CAKI-1 renal 83.2% | A498 renal 73.1% | CCRF-CEM leukemia 24.8% | MOLT-4 leukemia 51% | RPMI-8226 leukemia 88.5% | OVCAR-8 ovarian 90.4% | OVCAR-4 ovarian 75.1% | SK-OV-3 ovarian 123% | IGROV1 ovarian 88.9% | OVCAR-3 ovarian 84.8% | HS 578T breast 107% | NCI/ADR-RES ovarian 73.5% | T-47D breast 90.7%

O=C(CSc1nc2sc3c(c2c(=O)n1-c1ccc(Cl)cc1)CCCC3)NNC(=O)Nc1ccc(Cl)c(C(F)(F)F)c1
active: A498 renal -15.5% | MOLT-4 leukemia 6.67% | SR leukemia 8.77% | RPMI-8226 leukemia 0.887% | OVCAR-3 ovarian 4.44% | T-47D breast -34.2%
inactive: EKVX NSCLC 41% | SN12C renal 32.3% | UO-31 renal 30.4% | TK-10 renal 38.3% | ACHN renal 13.3% | CAKI-1 renal 34.6% | CCRF-CEM leukemia 13.5% | OVCAR-8 ovarian 27.2% | OVCAR-4 ovarian 16% | SK-OV-3 ovarian 74.9% | IGROV1 ovarian 29.7% | HS 578T breast 69.4%

COc1ccc(/C=N/Nc2ccnc3cc(Cl)ccc23)cc1Cl
inactive: EKVX NSCLC 12.2% | A498 renal 36.7% | SK-OV-3 ovarian 123%
active: SN12C renal -70.8% | UO-31 renal -90% | TK-10 renal -81.6% | ACHN renal -99.8% | CAKI-1 renal -83.5% | CCRF-CEM leukemia -19.8% | MOLT-4 leukemia -25.3% | SR leukemia -9.69% | RPMI-8226 leukemia -37.8% | OVCAR-8 ovarian -57.6% | OVCAR-4 ovarian -60.7% | IGROV1 ovarian -59.5% | HS 578T breast -53.5% | T-47D breast -62%

Cn1c(SCC(=O)c2cccs2)nc2ccccc2c1=O
inactive: EKVX NSCLC 73.1% | SN12C renal 91.8% | UO-31 renal 84.5% | TK-10 renal 177% | ACHN renal 91.7% | CAKI-1 renal 82.1% | A498 renal 63.9% | CCRF-CEM leukemia 80.3% | MOLT-4 leukemia 87% | SR leukemia 90.4% | RPMI-8226 leukemia 81.7% | OVCAR-8 ovarian 97.5% | OVCAR-5 ovarian 109% | OVCAR-4 ovarian 92.9% | IGROV1 ovarian 74.8% | OVCAR-3 ovarian 98% | HS 578T breast 90.8% | T-47D breast 54.2%
